According to ChEMBL document CHEMBL1961873, “Compounds: GSK PKIS; Assays: Nanosyn kinase panel” (2012):

Each compound was assayed on Platelet-derived growth factor receptor alpha (Homo sapiens), P16234 [V561D]. Conditions: at 0.1 µM.
Platelet-derived growth factor receptor alpha (Homo sapiens), P16234 [V561D], sequence (P16234 whole entry V561D): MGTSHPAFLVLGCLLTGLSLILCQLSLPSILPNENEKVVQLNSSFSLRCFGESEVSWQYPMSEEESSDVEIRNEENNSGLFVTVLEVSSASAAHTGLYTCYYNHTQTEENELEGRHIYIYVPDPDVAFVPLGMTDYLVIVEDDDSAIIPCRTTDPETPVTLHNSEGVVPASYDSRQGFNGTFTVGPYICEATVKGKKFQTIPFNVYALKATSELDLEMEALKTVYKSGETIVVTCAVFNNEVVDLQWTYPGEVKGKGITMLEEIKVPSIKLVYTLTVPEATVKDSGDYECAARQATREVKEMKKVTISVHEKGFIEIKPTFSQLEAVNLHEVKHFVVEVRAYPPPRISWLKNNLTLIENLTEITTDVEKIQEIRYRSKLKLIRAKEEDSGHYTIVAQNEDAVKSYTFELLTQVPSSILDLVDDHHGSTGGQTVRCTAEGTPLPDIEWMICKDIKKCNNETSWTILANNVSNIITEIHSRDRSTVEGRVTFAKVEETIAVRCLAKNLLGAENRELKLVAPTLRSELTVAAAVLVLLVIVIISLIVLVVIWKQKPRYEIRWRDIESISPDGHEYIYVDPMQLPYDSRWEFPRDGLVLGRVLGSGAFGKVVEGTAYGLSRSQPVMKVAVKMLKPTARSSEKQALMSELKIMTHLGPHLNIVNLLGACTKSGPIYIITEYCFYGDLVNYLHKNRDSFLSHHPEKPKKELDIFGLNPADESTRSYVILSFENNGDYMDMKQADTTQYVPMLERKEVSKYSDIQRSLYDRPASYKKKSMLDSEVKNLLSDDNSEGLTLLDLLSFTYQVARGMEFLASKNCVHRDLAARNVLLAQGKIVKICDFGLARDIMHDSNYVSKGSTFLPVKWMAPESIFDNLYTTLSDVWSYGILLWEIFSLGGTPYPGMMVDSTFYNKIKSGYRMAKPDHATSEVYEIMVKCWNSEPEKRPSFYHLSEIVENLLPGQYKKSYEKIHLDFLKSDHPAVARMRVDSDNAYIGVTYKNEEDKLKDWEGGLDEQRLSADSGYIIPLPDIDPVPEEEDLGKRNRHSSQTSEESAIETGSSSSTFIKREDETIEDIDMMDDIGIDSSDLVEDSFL
CS(=O)(=O)CCNCc1nc(-c2ccc3ncnc(Nc4ccc(OCc5cccc(C(F)(F)F)c5)cc4)c3c2)cs1 gave an inhibition of 4.8%. CN(C)CCCn1c(-c2nonc2N)nc2cnccc21 gave an inhibition of 1.59%. For Cc1ccc(Nc2ccnc(Nc3cccc(C(N)=O)c3)n2)cc1O, the inhibition was 46.3%. Oc1cccc(-c2nc(-c3ccccc3)[nH]c2-c2ccncc2)c1 gave an inhibition of 2.42%. c1ccc(Cc2nc3ccc(Nc4ncnc5ccccc45)cc3[nH]2)cc1 was tested, and the inhibition was 3.34%. Work on COC(=O)c1ccc2c(c1)C(=Cc1cc(Br)c(O)c(Br)c1)C(=O)N2 yielded an inhibition of 4.32%.

Each compound was assayed on Platelet-derived growth factor receptor alpha (Homo sapiens), P16234 [V561D]. Conditions: at 1 µM.
Work on COc1cccc(-n2nc(C)c3c(N/N=C(\C)c4ccncc4)ncnc32)c1 yielded an inhibition of 0.01%. N#Cc1c(NC(=O)c2ccccc2F)sc2c1CCCC2 was tested, and the inhibition was 3.24%. Compound COc1cc2ncnc(Nc3ccc4c(cnn4Cc4ccccc4)c3)c2cc1OC has an inhibition of 23.3%. Cc1cc(O)cc(C)c1/C=C/c1cncc(C(=O)N(C)C)c1 gave an inhibition of 5.39%. For NS(=O)(=O)c1ccc(NC=C2C(=O)Nc3ccc4ncsc4c32)cc1, the inhibition was 94.9%. Compound NS(=O)(=O)c1ccc(-c2cc3ccncc3cc2OCc2ccccc2)cc1 has an inhibition of 6.32%. Cc1ccc2c(-c3ccnc(Nc4ccc5c(c4)OCCO5)n3)c(-c3ccc(C(F)(F)F)cc3)nn2n1 was tested, and the inhibition was 4.53%. In the case of Cc1cc(-c2ccccn2)cc(C)c1/C=C/c1cncc(-c2nn[nH]n2)c1, the inhibition is reported as 7.97%. Compound COc1cc(/C=N/Nc2ncnc3c2cnn3C(C)C)ccc1O has an inhibition of 54.8%. COC(=O)c1cncc(/C=C/c2c(C)cc(O)cc2C)c1 showed an inhibition of 54.8%. COc1ccc2ncnc(Nc3ccc(OCc4ccccc4)cc3)c2c1 gave an inhibition of 4.16%. Cc1ccc(O)cc1Nc1ccnc2ccc(S(C)(=O)=O)cc12 was tested, and the inhibition was 95%. CC(C)c1ccc(Nc2nccc(-c3cnn4ncccc34)n2)cc1 showed an inhibition of 55.2%. Compound COc1cc2ncn(-c3cc(OCc4ccccc4S(C)(=O)=O)c(C#N)s3)c2cc1OC has an inhibition of 87.8%. Nc1nccc(C#Cc2cncnc2Nc2ccc(OCc3cccc(F)c3)c(Cl)c2)n1 showed an inhibition of 4.88%. Compound [O-][S+]1CCN(Cc2ccc(-c3ccc4ncnc(Nc5ccc(OCc6ccccc6)c(Cl)c5)c4c3)o2)CC1 has an inhibition of 6.09%. CCS(=O)(=O)c1ccc(OC)c(Nc2nccc(N(C)c3ccc4c(C)n[nH]c4c3)n2)c1 showed an inhibition of 69.5%. With Nc1ccc(C#Cc2cncnc2Nc2ccc(OCc3cccc(F)c3)c(Cl)c2)cc1 the inhibition was 3.26%. For O=S(=O)(CCOCc1ccc(-c2ccc3ncnc(Nc4ccc(OCc5cccc(F)c5)c(Cl)c4)c3c2)o1)c1ccccc1, the inhibition was 3.68%. For CS(=O)(=O)Nc1cccc(-c2ccc3c(NC(=O)C4CC4)n[nH]c3c2)c1, the inhibition was 6.51%. CCCN1CCCC(c2ccc(Nc3nc(Nc4cc(F)ccc4C(N)=O)c4cc[nH]c4n3)c(OC)c2)C1 (configuration not stated) gave an inhibition of 33.1%. For OCc1ccc(-c2nc(-c3ccccn3)c(-c3ccc4c(c3)OCO4)[nH]2)cc1, the inhibition was 7.37%. COc1ccc(-c2nn3ncccc3c2-c2ccnc(Nc3cccc(C(F)(F)F)c3)n2)cc1 showed an inhibition of 5.31%. In the case of CCn1c(-c2nonc2N)nc2c(C#CC(C)(C)O)nc(OCCNC)cc21, the inhibition is reported as 11.1%. Cc1cc(Cl)cc2c1NC(=O)C2=NNc1ccc(S(N)(=O)=O)cc1 was tested, and the inhibition was 25.8%. O=C(Nc1ccc(Oc2ccc3[nH]c(NC(=O)c4ccco4)nc3c2)cc1)Nc1cc(C(F)(F)F)ccc1F was tested, and the inhibition was 95.4%. In the case of COc1cc(Nc2nccc(-c3cnn4ncccc34)n2)cc(OC)c1, the inhibition is reported as 75.2%. Compound CS(=O)(=O)CCNCc1nc(-c2ccc3ncnc(Nc4ccc(OCc5cccc(C(F)(F)F)c5)cc4)c3c2)cs1 has an inhibition of 20.4%. CN(C)CCCn1c(-c2nonc2N)nc2cnccc21 showed an inhibition of 4.37%. Work on Cc1ccc(Nc2ccnc(Nc3cccc(C(N)=O)c3)n2)cc1O yielded an inhibition of 87.2%. For Oc1cccc(-c2nc(-c3ccccc3)[nH]c2-c2ccncc2)c1, the inhibition was 9.69%. c1ccc(Cc2nc3ccc(Nc4ncnc5ccccc45)cc3[nH]2)cc1 gave an inhibition of 12.9%. In the case of COC(=O)c1ccc2c(c1)C(=Cc1cc(Br)c(O)c(Br)c1)C(=O)N2, the inhibition is reported as 12.3%.

The compounds below were run against Platelet-derived growth factor receptor beta (Homo sapiens) (UniProt P09619). Conditions: at 0.1 µM.
Platelet-derived growth factor receptor beta (Homo sapiens), sequence (P09619 whole entry): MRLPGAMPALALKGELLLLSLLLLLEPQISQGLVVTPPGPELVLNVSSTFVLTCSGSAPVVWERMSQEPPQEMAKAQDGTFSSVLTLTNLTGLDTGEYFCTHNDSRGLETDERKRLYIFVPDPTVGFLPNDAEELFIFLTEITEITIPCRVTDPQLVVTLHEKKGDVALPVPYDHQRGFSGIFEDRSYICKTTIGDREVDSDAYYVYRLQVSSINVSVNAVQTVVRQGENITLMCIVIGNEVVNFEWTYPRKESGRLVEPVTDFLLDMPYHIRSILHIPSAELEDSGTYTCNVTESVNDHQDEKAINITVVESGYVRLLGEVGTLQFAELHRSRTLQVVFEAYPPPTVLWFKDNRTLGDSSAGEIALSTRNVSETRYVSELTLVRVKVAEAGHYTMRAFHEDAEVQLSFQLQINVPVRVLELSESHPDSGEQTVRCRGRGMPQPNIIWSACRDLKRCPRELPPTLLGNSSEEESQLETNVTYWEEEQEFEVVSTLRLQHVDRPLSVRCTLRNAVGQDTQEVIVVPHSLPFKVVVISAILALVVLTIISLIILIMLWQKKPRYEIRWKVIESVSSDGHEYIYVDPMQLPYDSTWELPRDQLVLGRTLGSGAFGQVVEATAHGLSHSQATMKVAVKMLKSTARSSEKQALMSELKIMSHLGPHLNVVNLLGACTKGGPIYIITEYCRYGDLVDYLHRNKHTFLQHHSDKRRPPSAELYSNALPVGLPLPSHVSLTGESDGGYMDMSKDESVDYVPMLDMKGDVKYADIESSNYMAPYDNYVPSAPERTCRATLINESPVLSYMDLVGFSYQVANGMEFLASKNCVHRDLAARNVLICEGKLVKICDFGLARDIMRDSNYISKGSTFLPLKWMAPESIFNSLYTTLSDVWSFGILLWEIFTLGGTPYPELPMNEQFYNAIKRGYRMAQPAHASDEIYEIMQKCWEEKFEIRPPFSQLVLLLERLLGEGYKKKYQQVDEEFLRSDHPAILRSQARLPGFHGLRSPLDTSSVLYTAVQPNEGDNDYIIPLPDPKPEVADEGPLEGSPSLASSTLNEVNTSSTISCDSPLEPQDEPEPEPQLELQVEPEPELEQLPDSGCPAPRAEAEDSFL
With COc1cccc(-n2nc(C)c3c(N/N=C(\C)c4ccncc4)ncnc32)c1 the inhibition was 3.11%. For N#Cc1c(NC(=O)c2ccccc2F)sc2c1CCCC2, the inhibition was 1.07%. In the case of COc1cc2ncnc(Nc3ccc4c(cnn4Cc4ccccc4)c3)c2cc1OC, the inhibition is reported as 3.39%. Cc1cc(O)cc(C)c1/C=C/c1cncc(C(=O)N(C)C)c1 gave an inhibition of 5.76%. In the case of NS(=O)(=O)c1ccc(NC=C2C(=O)Nc3ccc4ncsc4c32)cc1, the inhibition is reported as 73.2%. NS(=O)(=O)c1ccc(-c2cc3ccncc3cc2OCc2ccccc2)cc1 gave an inhibition of 3.66%. In the case of Cc1ccc2c(-c3ccnc(Nc4ccc5c(c4)OCCO5)n3)c(-c3ccc(C(F)(F)F)cc3)nn2n1, the inhibition is reported as 2.08%. Cc1cc(-c2ccccn2)cc(C)c1/C=C/c1cncc(-c2nn[nH]n2)c1 gave an inhibition of 4.53%. COc1cc(/C=N/Nc2ncnc3c2cnn3C(C)C)ccc1O was tested, and the inhibition was 8.52%. Compound COC(=O)c1cncc(/C=C/c2c(C)cc(O)cc2C)c1 has an inhibition of 9.77%. COc1ccc2ncnc(Nc3ccc(OCc4ccccc4)cc3)c2c1 gave an inhibition of 0.54%. With Cc1ccc(O)cc1Nc1ccnc2ccc(S(C)(=O)=O)cc12 the inhibition was 63.8%. Compound CC(C)c1ccc(Nc2nccc(-c3cnn4ncccc34)n2)cc1 has an inhibition of 9.63%. COc1cc2ncn(-c3cc(OCc4ccccc4S(C)(=O)=O)c(C#N)s3)c2cc1OC was tested, and the inhibition was 45.3%. In the case of Nc1nccc(C#Cc2cncnc2Nc2ccc(OCc3cccc(F)c3)c(Cl)c2)n1, the inhibition is reported as 7.6%. With [O-][S+]1CCN(Cc2ccc(-c3ccc4ncnc(Nc5ccc(OCc6ccccc6)c(Cl)c5)c4c3)o2)CC1 the inhibition was 3.07%. Work on CCS(=O)(=O)c1ccc(OC)c(Nc2nccc(N(C)c3ccc4c(C)n[nH]c4c3)n2)c1 yielded an inhibition of 20.9%. With Nc1ccc(C#Cc2cncnc2Nc2ccc(OCc3cccc(F)c3)c(Cl)c2)cc1 the inhibition was 3.04%. O=S(=O)(CCOCc1ccc(-c2ccc3ncnc(Nc4ccc(OCc5cccc(F)c5)c(Cl)c4)c3c2)o1)c1ccccc1 gave an inhibition of 2.33%. With CS(=O)(=O)Nc1cccc(-c2ccc3c(NC(=O)C4CC4)n[nH]c3c2)c1 the inhibition was -2.19%. CCCN1CCCC(c2ccc(Nc3nc(Nc4cc(F)ccc4C(N)=O)c4cc[nH]c4n3)c(OC)c2)C1 (configuration not stated) showed an inhibition of 6.16%. With OCc1ccc(-c2nc(-c3ccccn3)c(-c3ccc4c(c3)OCO4)[nH]2)cc1 the inhibition was 4.87%. COc1ccc(-c2nn3ncccc3c2-c2ccnc(Nc3cccc(C(F)(F)F)c3)n2)cc1 gave an inhibition of -0.23%. For CCn1c(-c2nonc2N)nc2c(C#CC(C)(C)O)nc(OCCNC)cc21, the inhibition was 3.31%. Compound Cc1cc(Cl)cc2c1NC(=O)C2=NNc1ccc(S(N)(=O)=O)cc1 has an inhibition of 2.83%. For O=C(Nc1ccc(Oc2ccc3[nH]c(NC(=O)c4ccco4)nc3c2)cc1)Nc1cc(C(F)(F)F)ccc1F, the inhibition was 12.1%. Compound COc1cc(Nc2nccc(-c3cnn4ncccc34)n2)cc(OC)c1 has an inhibition of 40.2%. CS(=O)(=O)CCNCc1nc(-c2ccc3ncnc(Nc4ccc(OCc5cccc(C(F)(F)F)c5)cc4)c3c2)cs1 was tested, and the inhibition was 6.68%. CN(C)CCCn1c(-c2nonc2N)nc2cnccc21 showed an inhibition of 5.05%. Cc1ccc(Nc2ccnc(Nc3cccc(C(N)=O)c3)n2)cc1O showed an inhibition of 54.7%. Oc1cccc(-c2nc(-c3ccccc3)[nH]c2-c2ccncc2)c1 showed an inhibition of 5.66%. For c1ccc(Cc2nc3ccc(Nc4ncnc5ccccc45)cc3[nH]2)cc1, the inhibition was 4.81%. COC(=O)c1ccc2c(c1)C(=Cc1cc(Br)c(O)c(Br)c1)C(=O)N2 gave an inhibition of 1.55%.
